Experimental data: PubChem BioAssay (NCATS)
Records with an inconclusive call do not appear. Active and inactive are the calls of the source. Calls follow the shape of the dose curve; as a rule, active = well fitted inhibition curve with a large enough effect; inconclusive = small, poorly fitted or top-dose-only effect; inactive = flat fitted curve, though single readings scatter.

test system: HaCat; test: Cytotoxic Profiling of Annotated Libraries Using Quantitative High-Throughput Screening (AID 1296008); details: Five cell lines viability, CellTiter-Glo ATP luminescence, 48-72 h; max response: stronger effect = lower value; also: nearly all actives have a fitted effect of over 60% in size
Procedure, shortened: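 Cells exposed to compounds for 48 or 72 hr at 37 degrees Celsius. Viability read as ATP-coupled luminescence with CellTiter-Glo after 10 min at room temperature.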
% is scaled to controls: 0 for no effect and ±100 for the full control effect; potency is read from the fitted curve at half-maximal effect.

Which Potency does the source give for `C=C1C(=O)O[C@@H]2C[C@H](C)[C@@H]3CC(=O)C(C)=C3C[C@H]12` here?
The Potency was 14.6 µM (active).

`C[C@@H](N[C@H]1CCCC[C@@H]1NC(=O)c1ccc(Cl)cc1)c1cccc2ccccc12` was tested. Which max response did it give?
Its max response is -13% (inactive).

`N#Cc1ccc(Nc2nc(-c3ccc(O)cc3O)cs2)cc1C(F)(F)F` was tested. Which Potency did it give?
Its Potency is 7.31 µM (active).

With `CC(C)S(=O)(=O)NC[C@H](C)c1ccc(-c2ccc(CCNS(C)(=O)=O)cc2)cc1` as the molecule, how does the max response read?
The max response was 2.78% (inactive).

For `Cn1c(=O)c2c(ncn2Cc2ccc(C(C)(C)C)cc2)n(C)c1=O`, which max response is on record?
The max response was -22.1% (inactive).

How did the Potency turn out when `COC1CC/C=C(\C)C(=O)Nc2cc(O)cc(c2)CC(C)CC(OC)C(O)C(C)/C=C(\C)C1OC(N)=O` (stereo not drawn) was run?
The Potency was 7.09 µM (active).

`O=C1C(Cc2ccc(O)cc2)N2C(=O)CCN(C(=O)NCc3ccccc3)C2CN1Cc1cccc2ccccc12` (stereo not drawn) was tested. Which Potency did it give?
Its Potency is 5.8 µM (active).

How did the max response turn out when `CC(O)C(C)n1ncn(-c2ccc(N3CCN(c4ccc(OCC5COC(Cn6cncn6)(c6ccc(Cl)cc6Cl)O5)cc4)CC3)cc2)c1=O` (stereo not drawn) was run?
The max response was -3.2% (inactive).

`C=C1CC[C@@H]2[C@](C)(CO)[C@H](O)CC[C@@]2(C)[C@@H]1C/C=C1/C(=O)OCC1O` (stereo partly drawn) was tested. Which max response did it give?
Its max response is -10.5% (inactive).

With `CC(C)n1cnc2c(-c3cnc(N)nc3)nc(N3CCOCC3)nc21` as the molecule, how does the Potency read?
Its Potency is 0.632 µM (active).

With `COc1ccc(-c2cc3onc(-c4ccncc4)c3c(=O)n2C)cc1` as the molecule, how does the max response read?
The max response was -2.33% (inactive).

For `Cc1csc2c(N[C@@H](C)CN3CCN(S(=O)(=O)c4ccc(Cl)c(Cl)c4)CC3)ncnc12`, which Potency is on record?
The Potency was 2.91 µM (active).

For `Cc1nnc(C[C@@H]2C=C(c3ccc(Cl)cc3)c3ccccc3-n3c(C)nnc32)o1`, which max response is on record?
Its max response is -1.46% (inactive).
